Results taken from PubChem BioAssay AID651839 (Vanderbilt Specialized Chemistry Center, 2012).
Entries with a potency or affinity are not part of this list. Active and inactive are the calls of the source.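 How the source made its calls: active means compounds whose mean inhibitory potency against the glutamate signal is under 30 µM; inactive means the rest.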

Each molecule was assayed against Metabotropic glutamate receptor 3 (Rattus norvegicus) (UniProt P31422) (assay: inhibition of rat mGlu3 glutamate signaling – HEK/GIRK cells, thallium flux, dose response (AID 651839)). Conditions: HEK293 GIRK rat mGlu3, thallium flux fluorescence; series mostly up to 30 µM.
Sequence of Metabotropic glutamate receptor 3 (Rattus norvegicus) (P31422 whole entry, looked up): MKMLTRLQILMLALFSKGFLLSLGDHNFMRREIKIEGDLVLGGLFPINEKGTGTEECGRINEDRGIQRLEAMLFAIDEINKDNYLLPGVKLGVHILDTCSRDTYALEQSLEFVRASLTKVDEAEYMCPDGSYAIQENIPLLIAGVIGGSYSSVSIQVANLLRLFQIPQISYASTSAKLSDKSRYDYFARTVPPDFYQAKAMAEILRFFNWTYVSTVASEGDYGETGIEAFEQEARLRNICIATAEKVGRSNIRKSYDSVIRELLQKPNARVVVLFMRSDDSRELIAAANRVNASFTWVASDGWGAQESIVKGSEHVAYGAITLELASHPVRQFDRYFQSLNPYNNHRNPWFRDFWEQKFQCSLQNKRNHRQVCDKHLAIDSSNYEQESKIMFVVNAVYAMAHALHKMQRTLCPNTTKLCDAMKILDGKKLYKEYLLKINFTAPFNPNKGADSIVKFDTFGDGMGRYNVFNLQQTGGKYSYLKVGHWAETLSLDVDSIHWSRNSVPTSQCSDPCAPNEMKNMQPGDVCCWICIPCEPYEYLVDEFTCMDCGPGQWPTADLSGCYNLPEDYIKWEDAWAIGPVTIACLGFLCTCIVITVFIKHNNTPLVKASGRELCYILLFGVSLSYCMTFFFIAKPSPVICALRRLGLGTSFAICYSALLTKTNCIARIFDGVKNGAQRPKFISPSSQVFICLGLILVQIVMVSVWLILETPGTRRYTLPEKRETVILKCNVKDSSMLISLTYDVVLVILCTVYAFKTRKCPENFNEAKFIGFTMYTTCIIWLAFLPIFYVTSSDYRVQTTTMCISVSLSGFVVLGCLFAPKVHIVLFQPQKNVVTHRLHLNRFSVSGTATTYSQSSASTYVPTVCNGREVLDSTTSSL

outcome, inactive:
COc1ccc(COc2ccc(C(=O)N3CCC(CO)C3)cc2)cc1 (stereo not given)
COc1ccc(COc2ccc(C(=O)N3CCC(OC)C3)cc2)cc1 (stereo not given)
COc1ccc(C#Cc2ccc(C(=O)NCC(C)(C)O)cc2)c(F)c1
O=C(c1ccc2cc(-c3ccncc3)ccc2c1)N1CCCC(CO)C1 (stereo not given)
COc1ccc(COc2ccc(C(=O)N3CCCC(OC)C3)cc2)cc1 (stereo not given)
COc1ccc(COc2ccc(C(=O)N3CC[C@H](O)C3)cc2)cc1
COc1ccc(C#Cc2ccc(C(=O)NC(C)(C)CO)cc2)c(F)c1
COc1ccc(COc2ccc(C(=O)NCCC(C)(C)C)cc2)cc1
COc1ccc(COc2ccc(C(=O)N3CC[C@@H](O)C3)cc2)cc1
COc1ccc(C#Cc2ccc(C(=O)NCCC(C)(C)C)cc2)c(F)c1
